The values below come from ChEMBL document CHEMBL1961873, “Compounds: GSK PKIS; Assays: Nanosyn kinase panel” (2012).

The target of assay [1] is Sphingosine kinase 1 (Homo sapiens) (UniProt Q9NYA1). Conditions: at 1 µM.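 Note: mean SPHK1 inhibition value reported from the GSK PKIS kinase panel screen.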
The target in assay [2] is T1, Sphingosine kinase 2 (Homo sapiens) (UniProt Q9NRA0).
T1 sequence (whole entry): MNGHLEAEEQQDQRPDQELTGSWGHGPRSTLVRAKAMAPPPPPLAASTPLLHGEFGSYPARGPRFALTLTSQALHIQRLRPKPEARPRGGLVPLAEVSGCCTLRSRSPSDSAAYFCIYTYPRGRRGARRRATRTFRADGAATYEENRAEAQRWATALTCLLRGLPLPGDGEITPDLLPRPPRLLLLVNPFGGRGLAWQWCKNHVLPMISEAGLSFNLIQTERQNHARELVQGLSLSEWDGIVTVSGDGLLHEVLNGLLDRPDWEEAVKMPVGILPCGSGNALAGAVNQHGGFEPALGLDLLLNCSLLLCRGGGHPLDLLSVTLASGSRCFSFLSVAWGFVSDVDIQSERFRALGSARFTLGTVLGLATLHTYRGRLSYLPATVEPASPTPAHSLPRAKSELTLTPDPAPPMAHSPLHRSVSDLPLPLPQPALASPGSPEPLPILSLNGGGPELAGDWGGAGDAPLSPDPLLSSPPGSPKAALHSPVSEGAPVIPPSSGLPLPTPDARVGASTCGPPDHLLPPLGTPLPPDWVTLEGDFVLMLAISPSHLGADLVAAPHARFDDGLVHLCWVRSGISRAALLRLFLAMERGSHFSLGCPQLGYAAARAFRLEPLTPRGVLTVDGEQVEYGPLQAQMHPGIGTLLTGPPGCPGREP
Conditions: at 0.1 µM.

Assay [3] addresses T1, Sphingosine kinase 2 (Homo sapiens). The conditions noted are these: at 1 µM.
Assay [4] has as its target Casein kinase II subunit alpha (Homo sapiens) (UniProt P68400). Conditions: at 0.1 µM.
For assay [5] the target is unchanged. Conditions: at 1 µM.
Assay [6] has as its target T2, Inhibitor of nuclear factor kappa-B kinase subunit alpha (Homo sapiens) (UniProt O15111).
T2 sequence (whole entry): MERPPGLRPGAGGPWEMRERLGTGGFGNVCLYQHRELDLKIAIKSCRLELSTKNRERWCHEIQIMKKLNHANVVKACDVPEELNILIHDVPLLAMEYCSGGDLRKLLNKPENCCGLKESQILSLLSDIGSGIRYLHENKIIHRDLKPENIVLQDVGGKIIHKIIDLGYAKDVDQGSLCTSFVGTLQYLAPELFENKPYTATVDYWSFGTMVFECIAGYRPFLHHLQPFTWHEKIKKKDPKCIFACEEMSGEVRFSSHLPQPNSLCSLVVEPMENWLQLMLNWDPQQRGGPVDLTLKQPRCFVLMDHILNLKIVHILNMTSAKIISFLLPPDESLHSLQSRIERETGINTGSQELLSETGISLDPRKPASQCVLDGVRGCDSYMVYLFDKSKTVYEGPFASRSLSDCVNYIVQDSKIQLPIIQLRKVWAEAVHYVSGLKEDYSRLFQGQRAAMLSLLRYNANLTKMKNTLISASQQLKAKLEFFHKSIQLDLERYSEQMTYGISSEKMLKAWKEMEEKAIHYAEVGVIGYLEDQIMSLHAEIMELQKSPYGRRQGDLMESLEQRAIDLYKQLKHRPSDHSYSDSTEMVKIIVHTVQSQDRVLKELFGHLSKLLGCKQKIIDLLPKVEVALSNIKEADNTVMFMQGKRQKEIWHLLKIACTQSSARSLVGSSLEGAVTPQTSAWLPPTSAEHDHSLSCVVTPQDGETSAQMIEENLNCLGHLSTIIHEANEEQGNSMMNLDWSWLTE
Conditions: at 0.1 µM.

Assay [7] addresses T2, Inhibitor of nuclear factor kappa-B kinase subunit alpha (Homo sapiens). The conditions noted are these: at 1 µM.
Assay [8] addresses T3, Inhibitor of nuclear factor kappa-B kinase subunit beta (Homo sapiens) (UniProt O14920).
T3 sequence (whole entry): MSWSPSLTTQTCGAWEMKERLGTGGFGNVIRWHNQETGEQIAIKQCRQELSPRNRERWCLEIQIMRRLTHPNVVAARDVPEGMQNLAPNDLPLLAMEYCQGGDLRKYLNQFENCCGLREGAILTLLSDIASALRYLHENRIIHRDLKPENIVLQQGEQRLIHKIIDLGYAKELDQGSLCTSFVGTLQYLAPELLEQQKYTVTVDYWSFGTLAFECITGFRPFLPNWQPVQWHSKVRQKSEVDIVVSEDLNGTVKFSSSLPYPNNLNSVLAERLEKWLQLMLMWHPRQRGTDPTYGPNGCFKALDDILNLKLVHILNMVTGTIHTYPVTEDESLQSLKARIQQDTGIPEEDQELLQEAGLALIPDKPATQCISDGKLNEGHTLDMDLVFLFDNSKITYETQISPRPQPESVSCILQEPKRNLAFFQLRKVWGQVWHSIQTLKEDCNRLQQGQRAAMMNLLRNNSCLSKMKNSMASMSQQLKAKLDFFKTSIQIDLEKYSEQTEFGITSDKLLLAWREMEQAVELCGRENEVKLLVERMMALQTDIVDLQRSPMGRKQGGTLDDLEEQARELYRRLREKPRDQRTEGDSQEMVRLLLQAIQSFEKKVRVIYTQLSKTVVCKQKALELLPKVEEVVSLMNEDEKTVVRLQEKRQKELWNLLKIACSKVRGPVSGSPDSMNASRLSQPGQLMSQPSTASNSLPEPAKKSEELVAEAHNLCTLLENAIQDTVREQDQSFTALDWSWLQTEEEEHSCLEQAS
Conditions: at 0.1 µM.

Assay [9] addresses T3, Inhibitor of nuclear factor kappa-B kinase subunit beta (Homo sapiens). Conditions: at 1 µM.
For assay [10], the target named is T4, Inhibitor of nuclear factor kappa-B kinase subunit epsilon (Homo sapiens) (UniProt Q14164).
T4 sequence (whole entry): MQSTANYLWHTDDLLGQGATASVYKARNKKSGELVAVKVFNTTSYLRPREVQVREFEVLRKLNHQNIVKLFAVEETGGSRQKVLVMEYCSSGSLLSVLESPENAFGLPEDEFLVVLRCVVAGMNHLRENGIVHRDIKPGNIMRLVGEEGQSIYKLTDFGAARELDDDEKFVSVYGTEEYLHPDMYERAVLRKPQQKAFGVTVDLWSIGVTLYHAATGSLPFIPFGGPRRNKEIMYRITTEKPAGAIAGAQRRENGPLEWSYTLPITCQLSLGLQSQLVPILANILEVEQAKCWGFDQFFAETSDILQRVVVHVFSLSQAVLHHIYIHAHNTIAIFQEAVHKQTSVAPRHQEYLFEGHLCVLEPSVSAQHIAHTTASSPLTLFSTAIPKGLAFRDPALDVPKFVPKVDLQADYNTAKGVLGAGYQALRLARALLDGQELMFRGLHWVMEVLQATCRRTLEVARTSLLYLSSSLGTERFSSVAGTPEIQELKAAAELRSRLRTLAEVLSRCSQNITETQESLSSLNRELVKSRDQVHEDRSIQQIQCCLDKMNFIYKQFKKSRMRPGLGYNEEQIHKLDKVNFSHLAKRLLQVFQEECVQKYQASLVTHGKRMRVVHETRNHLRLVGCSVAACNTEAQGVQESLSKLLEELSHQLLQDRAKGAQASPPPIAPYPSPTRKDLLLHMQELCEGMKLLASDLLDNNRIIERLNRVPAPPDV
Conditions: at 0.1 µM.

Assay [11] addresses T4, Inhibitor of nuclear factor kappa-B kinase subunit epsilon (Homo sapiens). The conditions noted are these: at 1 µM.
Assay [12] concerns the target T5, Serine/threonine-protein kinase Nek1 (Homo sapiens) (UniProt Q96PY6).
T5 sequence (whole entry): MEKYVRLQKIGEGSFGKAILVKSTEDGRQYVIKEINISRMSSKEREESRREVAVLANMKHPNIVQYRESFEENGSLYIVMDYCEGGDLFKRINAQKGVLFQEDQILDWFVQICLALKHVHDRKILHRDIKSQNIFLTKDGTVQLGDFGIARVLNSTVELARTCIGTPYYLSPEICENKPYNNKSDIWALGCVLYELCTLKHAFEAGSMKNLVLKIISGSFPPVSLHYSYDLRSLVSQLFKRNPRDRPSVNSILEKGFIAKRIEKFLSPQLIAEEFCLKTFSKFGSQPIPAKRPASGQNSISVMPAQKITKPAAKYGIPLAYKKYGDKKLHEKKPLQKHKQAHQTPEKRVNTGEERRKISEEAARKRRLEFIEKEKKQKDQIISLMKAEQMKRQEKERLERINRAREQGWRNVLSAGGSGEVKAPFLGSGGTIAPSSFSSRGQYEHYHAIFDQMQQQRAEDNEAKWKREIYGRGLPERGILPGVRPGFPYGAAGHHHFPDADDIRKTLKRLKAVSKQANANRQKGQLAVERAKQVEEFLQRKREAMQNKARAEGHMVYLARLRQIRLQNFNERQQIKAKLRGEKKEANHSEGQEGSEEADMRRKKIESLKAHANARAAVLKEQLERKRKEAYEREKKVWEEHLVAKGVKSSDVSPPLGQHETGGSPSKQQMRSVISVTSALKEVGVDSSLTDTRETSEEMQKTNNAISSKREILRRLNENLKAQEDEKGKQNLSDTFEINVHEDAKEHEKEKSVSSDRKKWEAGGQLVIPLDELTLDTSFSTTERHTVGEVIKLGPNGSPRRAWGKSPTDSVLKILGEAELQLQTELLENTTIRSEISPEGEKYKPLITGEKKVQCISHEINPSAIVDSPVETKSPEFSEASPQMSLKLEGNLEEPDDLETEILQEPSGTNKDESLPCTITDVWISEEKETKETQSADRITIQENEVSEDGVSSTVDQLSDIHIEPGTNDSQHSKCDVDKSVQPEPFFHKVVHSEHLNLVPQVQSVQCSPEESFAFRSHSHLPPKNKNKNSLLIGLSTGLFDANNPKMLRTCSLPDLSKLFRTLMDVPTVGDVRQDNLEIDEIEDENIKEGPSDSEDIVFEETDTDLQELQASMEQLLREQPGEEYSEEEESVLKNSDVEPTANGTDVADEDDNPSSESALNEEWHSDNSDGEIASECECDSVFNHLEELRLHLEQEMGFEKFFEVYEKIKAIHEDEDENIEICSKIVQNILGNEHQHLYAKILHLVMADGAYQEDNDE
The conditions noted are these: at 0.1 µM.

Assay [13] concerns the target T5, Serine/threonine-protein kinase Nek1 (Homo sapiens). The conditions noted are these: at 1 µM.
Assay [14] addresses T6, Serine/threonine-protein kinase Nek2 (Homo sapiens) (UniProt P51955).
T6 sequence (whole entry): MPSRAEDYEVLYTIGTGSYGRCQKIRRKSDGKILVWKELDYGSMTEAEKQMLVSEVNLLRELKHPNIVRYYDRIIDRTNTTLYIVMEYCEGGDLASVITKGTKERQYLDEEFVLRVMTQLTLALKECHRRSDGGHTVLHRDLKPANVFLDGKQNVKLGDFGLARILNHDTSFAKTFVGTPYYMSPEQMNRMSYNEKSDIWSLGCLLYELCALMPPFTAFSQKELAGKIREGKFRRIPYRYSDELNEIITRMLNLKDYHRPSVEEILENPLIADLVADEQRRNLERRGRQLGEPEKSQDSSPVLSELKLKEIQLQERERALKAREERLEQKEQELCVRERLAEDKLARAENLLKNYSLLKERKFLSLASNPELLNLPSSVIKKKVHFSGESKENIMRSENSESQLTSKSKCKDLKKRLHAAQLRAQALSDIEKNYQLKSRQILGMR
The conditions noted are these: at 0.1 µM.

Assay [15] deals with T6, Serine/threonine-protein kinase Nek2 (Homo sapiens). The conditions noted are these: at 1 µM.
The target in assay [16] is Serine/threonine-protein kinase Nek6 (Homo sapiens) (UniProt Q9HC98). The conditions noted are these: at 0.1 µM.
For assay [17] the target is unchanged. Conditions: at 1 µM.
For assay [18], the target named is Serine/threonine-protein kinase Nek7 (Homo sapiens) (UniProt Q8TDX7). Conditions: at 0.1 µM.
Assay [19] shares this target. The conditions noted are these: at 1 µM.
For assay [20], the target named is T7, Serine/threonine-protein kinase Nek9 (Homo sapiens) (UniProt Q8TD19).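 Note: reported value is the mean percent inhibition of NEK9.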
T7 sequence (whole entry): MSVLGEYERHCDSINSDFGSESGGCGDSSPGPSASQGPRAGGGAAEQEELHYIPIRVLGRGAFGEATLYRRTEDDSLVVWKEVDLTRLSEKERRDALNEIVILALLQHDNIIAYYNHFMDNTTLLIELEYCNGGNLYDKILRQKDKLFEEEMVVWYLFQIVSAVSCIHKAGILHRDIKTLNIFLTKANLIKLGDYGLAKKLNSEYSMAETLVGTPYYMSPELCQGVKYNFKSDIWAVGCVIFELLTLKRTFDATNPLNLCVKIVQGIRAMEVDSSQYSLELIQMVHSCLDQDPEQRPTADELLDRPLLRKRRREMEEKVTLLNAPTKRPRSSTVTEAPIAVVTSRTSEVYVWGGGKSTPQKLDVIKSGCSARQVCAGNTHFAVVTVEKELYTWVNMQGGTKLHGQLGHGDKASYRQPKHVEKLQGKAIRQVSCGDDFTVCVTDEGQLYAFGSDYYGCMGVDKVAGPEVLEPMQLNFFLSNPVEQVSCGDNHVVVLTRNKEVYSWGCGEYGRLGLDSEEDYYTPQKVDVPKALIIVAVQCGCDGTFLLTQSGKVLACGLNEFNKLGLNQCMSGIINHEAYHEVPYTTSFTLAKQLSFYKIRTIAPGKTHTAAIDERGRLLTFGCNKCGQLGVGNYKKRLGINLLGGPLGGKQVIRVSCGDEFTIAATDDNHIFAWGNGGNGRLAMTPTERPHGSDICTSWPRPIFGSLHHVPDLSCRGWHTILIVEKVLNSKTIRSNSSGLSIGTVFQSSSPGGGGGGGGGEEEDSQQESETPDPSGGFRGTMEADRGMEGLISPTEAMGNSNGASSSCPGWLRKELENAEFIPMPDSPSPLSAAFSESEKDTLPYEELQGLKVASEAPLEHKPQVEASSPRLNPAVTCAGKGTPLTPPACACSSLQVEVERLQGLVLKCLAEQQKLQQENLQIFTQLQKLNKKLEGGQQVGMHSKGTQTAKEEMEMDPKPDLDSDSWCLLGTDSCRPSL
The conditions noted are these: at 0.1 µM.

Chain of Casein kinase II subunit alpha (Homo sapiens) (P68400 whole entry, looked up): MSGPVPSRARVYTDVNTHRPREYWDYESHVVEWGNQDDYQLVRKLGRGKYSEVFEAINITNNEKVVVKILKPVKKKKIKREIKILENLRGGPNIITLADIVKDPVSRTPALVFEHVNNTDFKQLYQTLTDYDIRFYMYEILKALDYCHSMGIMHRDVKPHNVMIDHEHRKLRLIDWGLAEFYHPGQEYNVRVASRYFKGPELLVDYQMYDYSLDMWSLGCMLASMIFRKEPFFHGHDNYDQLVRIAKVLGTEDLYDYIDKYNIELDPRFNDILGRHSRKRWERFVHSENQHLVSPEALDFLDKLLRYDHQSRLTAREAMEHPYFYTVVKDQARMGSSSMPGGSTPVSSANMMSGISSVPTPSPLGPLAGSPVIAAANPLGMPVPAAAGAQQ
Chain of Serine/threonine-protein kinase Nek7 (Homo sapiens) (Q8TDX7 whole entry, looked up): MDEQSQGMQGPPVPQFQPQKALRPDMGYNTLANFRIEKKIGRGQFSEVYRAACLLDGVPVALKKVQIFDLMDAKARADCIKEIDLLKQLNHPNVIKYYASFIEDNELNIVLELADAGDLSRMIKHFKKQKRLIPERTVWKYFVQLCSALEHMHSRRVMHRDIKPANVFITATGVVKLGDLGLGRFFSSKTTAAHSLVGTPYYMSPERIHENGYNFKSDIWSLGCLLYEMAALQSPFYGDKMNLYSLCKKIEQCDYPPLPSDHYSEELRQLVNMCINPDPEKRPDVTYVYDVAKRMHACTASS
Chain of Serine/threonine-protein kinase Nek6 (Homo sapiens) (Q9HC98 whole entry): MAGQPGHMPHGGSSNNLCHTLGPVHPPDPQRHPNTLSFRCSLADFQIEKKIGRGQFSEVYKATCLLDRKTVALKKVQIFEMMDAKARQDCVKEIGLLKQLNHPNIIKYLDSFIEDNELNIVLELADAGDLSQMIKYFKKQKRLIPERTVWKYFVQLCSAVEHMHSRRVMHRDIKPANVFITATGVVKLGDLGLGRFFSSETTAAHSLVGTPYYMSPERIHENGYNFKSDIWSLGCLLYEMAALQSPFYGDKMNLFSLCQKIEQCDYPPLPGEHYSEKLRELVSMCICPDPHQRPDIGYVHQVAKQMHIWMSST
Chain of Sphingosine kinase 1 (Homo sapiens) (Q9NYA1 whole entry): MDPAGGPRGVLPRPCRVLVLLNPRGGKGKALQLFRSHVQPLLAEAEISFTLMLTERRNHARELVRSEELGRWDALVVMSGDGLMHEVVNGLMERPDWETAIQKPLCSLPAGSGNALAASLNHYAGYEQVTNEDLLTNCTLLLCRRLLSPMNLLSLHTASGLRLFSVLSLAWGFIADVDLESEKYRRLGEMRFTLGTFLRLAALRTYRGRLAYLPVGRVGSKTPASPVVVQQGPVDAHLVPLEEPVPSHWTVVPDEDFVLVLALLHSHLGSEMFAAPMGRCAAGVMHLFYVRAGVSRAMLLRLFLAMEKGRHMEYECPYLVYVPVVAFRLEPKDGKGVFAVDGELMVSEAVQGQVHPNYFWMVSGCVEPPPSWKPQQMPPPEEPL

By inhibition is commonly meant the drop in the measured response relative to a control, in per cent. For `CC(=O)Nc1cccc(C#Cc2cncnc2Nc2ccc(OCc3cccc(F)c3)c(Cl)c2)c1`, the inhibition was -1.15% in assay [1]; -0.41% in assay [2]; -2.47% in [3]; -0.51% in [4]; -4.66% in [5]; 3.13% in assay [6]. For the same molecule, the inhibition in assay [7] was -2.41%; in [8] it was 2.6%; in [9], -1.07%; in [10] it was 0.8%; in assay [11], -0.15%; in assay [12] it was 1.85%. In addition, the inhibition in [13] came out at 1.3%; in [14], 1.33%; in [15], 2.68%; in assay [16], 1.9%; in assay [17] it was 1.16%; in assay [18] it was 2.97%. The inhibition in assay [19] is 2.6%; in [20] it was 1.96%.
